Screens from PubChem BioAssay.
A selection: hits, their analogues and other compounds. The true share with any hit is near 19%.
TDP1 cell CPT – DT40-hTDP1 cell growth loss with CPT; 420,000 tested, 12% active; Potency, µM (titrated, usually from 46.2 µM), for inactives: top-dose activity change, negative = growth inhibition, usual class: inhibitors; AID 686979; chicken DT40 Tdp1-/-;hTDP1 cells + 20 nM CPT, ATP luminescence, 48 h; note: nearly all actives have a fitted effect of over 55% in size
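Chicken DT40 Tdp1-/- cells stably complemented with human TDP1 were seeded at 400 cells/well in medium containing 20 nM camptothecin, exposed to pin-transferred compounds, and grown at 37 °C for at least 48 hr. Viability was read as ATP luminescence.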
HT1080 IDH1KD tx – kills HT-1080 cells with IDH1 knockdown. HT-1080 IDH1 knockdown viability, ATP luminescence, 48 h. Potency, µM (series often up to 46.1 µM), without a hit: at the highest dose activity, negative = toxicity, most hits filed as cytotoxic. 360,000 tested, 2% active. AID 686971;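 note: 0% = DMSO wells and -100% = cell-free medium wells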
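In this qHTS, HT-1080 cells depleted of IDH1 are exposed for 48 h at 37 °C to compound titrations. Toxicity is scored from CellTiter-Glo luminescence, with DMSO as full viability and medium alone as none.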
KB-3-1 cytotox – KB-3-1 parental cell cytotoxicity; KB-3-1 viability, CellTiter-Glo ATP luminescence, 72 h; Potency, µM (top dose mostly 46.1 µM), hits mostly cytotoxic; 400,000 tested, 1.4% active; note: nearly all actives have a fitted effect of over 60% in size
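KB-3-1 cells, DMEM (no phenol red) + 10% FBS; compound by pin transfer, 72 h, 37 °C. Readout: CellTiter-Glo luminescence after 10 min. Data normalized, curve-fitted.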
KB-V1 MDR tox – kills drug-selected multidrug resistant KB-V1 cells. KB-V1 MDR cells viability, CellTiter-Glo, 72 h. Potency, µM (series often up to 46.1 µM), hits mostly cytotoxic. 400,000 tested, 3.4% active; note: nearly all actives have a fitted effect of over 60% in size
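Cytotoxicity via CellTiter-Glo luminescence after 72 h compound exposure at 37 degrees C. Cells: drug-selected KB-V1 line, DMEM phenol-red free plus 10% FBS. Compounds tested at multiple concentrations; normalized data fitted to concentration-effect curves.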
HT1080NT lethal – kills 2HG-producing HT-1080-NT fibrosarcoma cells; AID 686970; 360,000 tested, 1.6% active; Potency, µM (titrated, usually from 46.1 µM), without a hit: top-dose activity, negative = less viability, hits mostly cytotoxic; HT-1080-NT fibrosarcoma viability, CellTiter-Glo ATP luminescence, 48 h;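 note: NT is the 2HG producing partner of a matched IDH1 knockdown line; 0% = DMSO-treated cells and -100% = media-only wells without cells; nearly all actives have a fitted effect of over 55% in size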
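A 48-hour cytotoxicity screen used HT-1080-NT cells plated 2 hours before compound delivery. ATP-based CellTiter-Glo luminescence measured viability, normalized to DMSO and no-cell controls.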
TDP1 cell noCPT – qHTS for Inhibitors of human tyrosyl-DNA phosphodiesterase 1 (TDP1): qHTS in cells in absence of CPT. 420,000 tested, 15% active. Potency, µM (top dose mostly 46.2 µM), inactives show at the highest dose activity change, negative = growth inhibition, actives largely listed as inhibitors. AID 686978, 2013. DT40 Tdp1-/- hTDP1 cells, no CPT, ATP luminescence, 48 h; note: nearly all actives have a fitted effect of over 55% in size
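Chicken DT40 Tdp1-/- cells stably complemented with human TDP1 were seeded at 400 cells/well with DMSO in place of 20 nM camptothecin. After compound pinning, cells grew at least 48 hr at 37 °C; viability read by CellTiter-Glo luminescence.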
Active calls of the source: *; i = inactive; ? = inconclusive; / = no result given; [ ] = another dose, or the depositor's remark. Calls come from the whole dose curve; as a rule, active = well fitted curve in the direction sought with a large enough effect; inconclusive = small, poorly fitted or top-dose-only effect, or another doubt; inactive = no such curve, though single readings can be large; an effect the other way counts as inactive or inconclusive. Unless noted, % is set by controls: 0 for no effect and ±100 for the full control effect; potency is the fitted concentration of half-maximal effect.

SMILES | TDP1 cell CPT | HT1080 IDH1KD tx | KB-3-1 cytotox | KB-V1 MDR tox | HT1080NT lethal | TDP1 cell noCPT
COc1ccccc1CCC(=O)Nc1ccc2c(c1)c(=O)n(C)n2Cc1cccc(C(F)(F)F)c1 | 23.1µM* | -8.8% | ? | ? | -12.0% | ?
C[C@@H]1CN([C@@H](C)CO)S(=O)(=O)c2ccc(Br)cc2O[C@H]1CN(C)C(=O)C1CCCCC1 | 25.9µM* | -10.8% | i | i | 5.8% | 16.4µM*
O=C(Nc1nnc(S(=O)(=O)N2CCCc3ccccc32)s1)c1ccc(Cl)cc1 | ? | / | ? | i | / | 18.4µM*
CCc1ccc(C(=O)NNc2ccc(Cl)cc2)cc1 | -9.3% | 6.51µM* | ? | i | ? | -16.8%
Cc1ccc(O)c(N=Nc2ccc(S(=O)(=O)N3CCOCC3)cc2)c1 | 2.4% | -1.2% | i | ? | 0.9% | -15.8%
CCOC(=O)c1ccc(-c2ccc(-c3cc(=O)oc4cc(OC)c(OC)c(OC)c34)cc2)cc1 | 18.4µM* | 5.5% | i | i | 10.2% | 18.4µM*
COc1ccc(CCN2CC(C(=O)NCCCc3ccncc3)CCC2=O)cc1 (centres undefined) | -9.6% | -0.6% | i | i | -6.0% | -9.8%
COc1ccc(S(=O)(=O)N2CCC(Nc3ccccc3Cl)CC2)cc1 | -21.4% | 1.6% | ? | i | 0.9% | -12.6%
CC(=O)N1c2ccccc2C(C)(c2ccc(C)cc2)CC1(C)C (centres undefined) | / | / | i | i | / | /
COCCNC(=O)c1[nH]c2cc(C)ccc2c1Sc1ccc(Cl)cc1 | -0.3% | / | i | i | / | -10.0%
Cc1nnc(N=c2ssnc2Cl)o1 | 1.03µM* | -2.7% | ? | i | 1.5% | 1.03µM*
CC1=C(C(=O)N2CCOCC2)CC(CC(=O)NC2CC2)C(=O)N1Cc1ccc(F)cc1 (centres undefined) | 4.6% | 15.4% | i | i | ? | -0.2%
O=C(CSc1nc2cc(Cl)c(Cl)cc2[nH]1)c1ccc2c(c1)OCO2 | 2.2% | -17.8% | 14.6µM* | 8.2µM* | -24.6% | -5.5%
COc1ccccc1-c1ncn(Cc2cccc(-c3ccccc3)c2)c1-c1ccco1 | 25.9µM* | ? | ? | 14.6µM* | ? | 16.4µM*
COc1ccc(Cc2cnc(N)nc2N)cc1OC | ? | / | i | ? | / | ?
CC(C)Cn1c(=O)c2ccccc2n2c(CCC(=O)NCc3ccccc3Cl)nnc12 | 2.1% | / | / | / | / | -3.1%
Cc1ccc(-c2nnc(SCC(=O)Nc3ccccc3N3CCOCC3)o2)cc1 | -18.9% | 28.2% | i | 13µM* | 8.5% | ?
COCCCNc1ncnc2sc(C(=O)N3CCOCC3)c(C)c12 | 10.9% | / | / | / | / | -9.1%
CCCCCCN1C[C@@H](n2cc(COC(=O)c3ccccc3)nn2)[C@H](O)C[C@@H]1c1ccc(Cl)cc1 | 13µM* | 6.3% | i | i | 8.8% | 20.6µM*
CCC(CC)c1nnc(NC(=O)c2cccc(S(=O)(=O)N3CCOCC3)c2)s1 | ? | -1.4% | i | i | 0.7% | -27.3%
COc1ccc(C(C(=O)NCC2CCCO2)N(C(=O)c2snc(C(N)=O)c2N)c2ccccc2C)cc1OC (centres undefined) | -20.6% | -10.6% | i | i | -11.3% | ?
CCCSc1ccc([C@@H]2[C@H]3C(=O)N(CC)C(=O)[C@H]3[C@]3(C(=O)OC)CCCN23)cc1 | ? | 1.1% | i | i | 5.5% | ?
